Measurements from PubChem BioAssay (NCATS).
Results filed as inconclusive are left out. Calls of active or inactive are those of the source. The call rests on the fitted dose curve; in most records, active means well fitted cell-killing curve with a large enough effect; inconclusive means small, poorly fitted or top-dose-only effect; inactive means no such curve, though single readings can be large or run the other way.

experiment: qHTS of pediatric cancer cell lines to identify multiple opportunities for drug repurposing: Confirmatory screen for U-2 OS cells (AID 1347122); details: U-2 OS osteosarcoma cell viability; series mostly up to 45.9 µM; activity change, negative = cytotoxicity: at the top concentration; further: nearly all actives have a fitted effect of over 65% in size
From the text: Drug repurposing or repositioning has been offered as a strategy for drug development in oncology programs. This approach has special potential for childhood cancers and other rare or orphan diseases, where the expected return on new drug development has been a disincentive to pharmaceuticals.
In this project we exploit the poly-pharmacology of drugs to discover new indications via phenotypic screening of a panel of 19 well-characterized cell lines derived from solid tumors seen in children and adolescents. The goal is to identify approved drugs with previously unrecognized anticancer properties that has the potential to reveal new mechanisms and biological processes involved in carcinogenesis or drug resistance. We employed a titration-based paradigm (quantitative high-throughput screening or qHTS), where all compounds were tested at multiple concentrations for their effect on cell viability. Concentration-response curves (CRCs) were derived directly from the primary screen, and both potency and efficacy values were used to identify compounds with robust bioactivity profiles. We screened the NIH Chemical Genomics Center (NCGC) Pharmaceutical Collection (NPC) and Mechanism Interrogation Plate (MIPE) small molecule collections of approved and investigational compounds against these cell lines; and measured metabolically active cells after 48 hours of compound treatment as a proxy for cell viability.
Assay Submitter: Nathalia J. Martinez, National Center for Advancing Translational Sciences, National Institutes of Health, Rockville, MD, USA; email: natalia.martinez@nih.gov
[1] Shen, M et al. Quantitative high-throughput phenotypic screening of pediatric cancer cell lines identifies multiple opportunities for drug repurposing. Oncotarget 2017 Dec 19;9(4):4758-4772. PMID 29435139.
The cells were obtained from University of North Carolina (UNC), Pediatric Preclinical Testing Program (PPT), and Coriell Institute (CI).
qHTS cell viability assay:
Cells were assayed in growth media at a density of 500-1,000 cells/well. Five microliters of cells were dispensed into 1,536-well, white, solid-bottom, TC-treated plates (Greiner Bio One) using a multidrop dispenser and incubated at 37 degrees C, 5% CO2, under a humidified atmosphere for 5 hours. Twenty-three nanoliters of compounds and controls (neutral control DMSO or positive control bortezomib at final concentration of 2.3 µM) were subsequently transferred by Kalypsys pintool. For primary screens, the MIPE collection was tested at 11-point dilutions (final concentrations range from 0.78 nM to 46 µM) and the NPC collection at 8-point dilutions (final concentrations range from 0.59 nM to 46 µM). Compounds tested in follow-up screens were assayed at 11-point dilutions. Cells were incubated for 48 hours, followed by addition of 3 µL of CellTiter-Glo (Promega). After a 15 min incubation at room temperature, samples were analyzed for luminescence intensity using a ViewLux High-throughput CCD imager equipped with clear filters.
Potency means the concentration at half of the fitted maximal effect.

Compound | Potency | activity change, negative = cytotoxicity
O=C1c2c(O)ccc(O)c2C(=O)c2c(NCCNCCO)ccc(NCCNCCO)c21 | 5.22 µM (active) | 
NC12CC3CC(CC(C3)C1)C2 |  | 0.701% (inactive)
Clc1ccc(C(c2ccccc2Cl)C(Cl)Cl)cc1 (stereo not drawn) |  | -8.17% (inactive)
CC(COc1ccccc1)N(CCCl)Cc1ccccc1 (stereo not drawn) |  | -9.77% (inactive)
CCC1(c2ccccc2)C(=O)NCNC1=O |  | 5.07% (inactive)
CS(=O)(=O)CCNCc1ccc(-c2ccc3ncnc(Nc4ccc(OCc5cccc(F)c5)c(Cl)c4)c3c2)o1 | 20.8 µM (active) | 
NC(=O)NO | 23.3 µM (active) | 
CS(=O)(=O)Nc1ccc([N+](=O)[O-])cc1Oc1ccccc1 |  | -2.49% (inactive)
CC(CCc1ccc(O)cc1)NCCc1ccc(O)c(O)c1 (stereo not drawn) |  | 24.1% (inactive)
CC[C@@]1(O)C(=O)OCc2c1cc1n(c2=O)Cc2cc3c(CN(C)C)c(O)ccc3nc2-1 | 10.4 µM (active) | 
CC(C)NCC(O)c1ccc(O)c(O)c1 (stereo not drawn) | 7.37 µM (active) | 
Clc1ccc2nsnc2c1NC1=NCCN1 |  | 19.4% (inactive)
COC(=O)Nc1nc2ccc(C(=O)c3cccs3)cc2[nH]1 | 0.208 µM (active) | 
CCCCc1oc2ccccc2c1C(=O)c1cc(I)c(OCCN(CC)CC)c(I)c1 | 28.2 µM (active) | 
O=C(Nc1ccc([N+](=O)[O-])cc1Cl)c1cc(Cl)ccc1O | 4.56 µM (active) | 
COc1cc2c(c(OC)c1OC)-c1ccc(OC)c(=O)cc1[C@@H](NC(C)=O)CC2 | 0.112 µM (active) | 
O=C(c1ccc(OCCN2CCCCC2)cc1)c1c(-c2ccc(O)cc2)sc2cc(O)ccc12 |  | -72.5% (inactive)
CN1CCN(CCCN2c3ccccc3Sc3ccc(Cl)cc32)CC1 | 5.85 µM (active) | 
